Results from PubChem BioAssay AID2563 (Broad Institute, 2010).
The campaign covered roughly 290,000 compounds. About 800 (0.28%) were called active.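 How the source made its calls: active means fall in fluorescence gain of 50% or more versus controls, with final raw signal at or below 3038400; inconclusive means same 50% fall but final raw signal above 3038400; inactive means fall in fluorescence gain under 50%.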 Only a selection was taken, and actives are over-represented in it overall.

What follows are compounds tested against CAAX prenyl protease 2 (Saccharomyces cerevisiae (strain ATCC 204508 / S288c)) (UniProt Q03530) (assay: yeast Rce1p protease inhibitors, primary screen, biochemical, fluorescence, cell-free homogeneous (AID 2563)). Conditions: yeast membranes, quenched prenylated peptide cleavage fluorescence.
CAAX prenyl protease 2 (Saccharomyces cerevisiae (strain ATCC 204508 / S288c)), sequence (Q03530 whole entry, looked up): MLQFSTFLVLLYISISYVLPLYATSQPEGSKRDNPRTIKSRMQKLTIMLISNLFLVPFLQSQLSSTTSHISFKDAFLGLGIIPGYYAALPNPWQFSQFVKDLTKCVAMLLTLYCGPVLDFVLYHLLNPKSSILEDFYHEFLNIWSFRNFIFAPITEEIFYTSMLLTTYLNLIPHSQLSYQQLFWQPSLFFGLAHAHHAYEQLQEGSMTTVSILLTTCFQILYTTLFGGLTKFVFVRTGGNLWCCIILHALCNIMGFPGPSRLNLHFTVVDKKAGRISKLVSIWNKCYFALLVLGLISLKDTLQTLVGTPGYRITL

Row | SMILES | outcome
1 | COc1cc(Cn2c(N)c(C(=O)NCc3ccco3)c3nc4ccccc4nc32)cc(OC)c1OC | active
2 | CCOC(=O)c1c(N)n(CCN2CCOCC2)c2nc3ccccc3nc12 | inactive
3 | CCOC(=O)c1c(N)n(Cc2ccccc2)c2nc3ccccc3nc12 | inactive
4 | COC(=O)C1=C(c2cc3ccccc3s2)C[C@@H]2CC[C@H]1N2C(=O)NCCO | inactive
5 | Cc1cc(N2C(=O)C3CCCN3C2c2ccc(Cl)c(Cl)c2)no1 (stereo not given) | inactive
